Measured values published in PubChem BioAssay.
Calls of active or inactive are those of the source.

What was measured:
[1] = compound effects on lung adenocarcinoma cell viability – A549, calcein-AM fluorescence, 48 h, basal, profiling panel (AID 1162); conditions: higher = more signal
[2] = compound effects on differentiated 3T3-L1 adipocyte viability – cell-based, 3T3-L1 adipocytes, calcein-AM fluorescence, 48 h, basal, profiling panel (AID 1163); conditions: 3T3-L1 adipocytes viability, higher = more signal
[3] = compound effects on hepatocellular carcinoma cell viability – HepG2, calcein-AM fluorescence, 48 h, basal, profiling panel (AID 1164); conditions: higher = more signal
[4] = compound effects on multiple myeloma cell viability – MM1S, calcein-AM fluorescence, 48 h, basal, profiling panel (AID 1165); conditions: higher = more signal
[5] = calcein-AM signal in unstimulated myeloma cells – cell-based, calcein-AM fluorescence, 48 h, PK04 Diversity Set, profiling panel (AID 1166); conditions: RPMI8226 myeloma viability, higher = more signal;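 further: cells grown under basal conditions without added stimulus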
[6] = JC-1 mitochondrial signal, unstimulated HepG2 cells – cell-based, JC-1 fluorescence, 24 h, 100 nL compound, profiling panel (AID 1167); conditions: HepG2 mitochondrial potential, higher = more signal
[7] = JC-1 mitochondrial signal, unstimulated adipocytes – cell-based, JC-1 fluorescence, 3T3-L1 adipocytes, 24 h, 100 nL compound, profiling panel (AID 1168); conditions: JC-1 mitochondrial fluorescence, higher = more signal, called active from +8 up or from −8 down
[8] = JC-1 mitochondrial signal, unstimulated myeloma cells – cell-based, JC-1 fluorescence, RPMI8226, 24 h, 100 nL compound, profiling panel (AID 1169); conditions: JC-1 mitochondrial potential fluorescence, higher = more signal
[9] = JC-1 mitochondrial signal, unstimulated MM1S myeloma – cell-based, JC-1 fluorescence, 24 h, 100 nL compound, profiling panel (AID 1170); conditions: MM1S mitochondrial potential, higher = more signal
[10] = resazurin metabolic signal in A549 cells – cell-based, resazurin fluorescence, 24 h, PK04 Diversity Set, profiling panel (AID 1171); conditions: A549 viability, higher = more signal, called active from +8 up or from −8 down
Further: test concentration not given here.

Row | SMILES | z-score [1] | z-score [2] | z-score [3] | z-score [4] | z-score [5] | z-score [6] | z-score [7] | z-score [8] | z-score [9] | z-score [10]
1 | O=C(O)[C@H]1C[C@H]2C(=O)N3CCC[C@H]3C(=O)N2[C@H]1c1ccc(O)cc1 | 0.835 | 0.469 | 0.0504 | -0.8 | 0.0046 | 1.38 | -0.0658 (inactive) | -0.703 | -0.22 | 0.799 (inactive)
2 | CS(=O)(=O)CCOC(=O)C1=CC(CCCO)=CC(C2CC2)N(Cc2cc3c(cc2Br)OCO3)C=C1C(=O)OCCS(C)(=O)=O (stereo not given) | 1.25 | 0.385 | 0.862 | -0.538 | -0.246 | 3.31 | 0.262 (inactive) | -0.41 | -1.37 | 0.796 (inactive)
3 | CN1C(=O)C2C=CC(C(O)C=Cc3ccc([N+](=O)[O-])cc3)N(Nc3ccccc3)C2C1=O (stereo not given) | -0.598 | -1.6 | -0.432 | -0.655 | -0.997 | -1.53 | -1.48 (inactive) | -0.634 | -0.681 | -0.408 (inactive)
4 | NCCCCCNC(=O)[C@H]1C[C@H]2C(=O)N3CCC[C@H]3C(=O)N2[C@H]1c1ccc(O)cc1 | -0.246 | 0.339 | -0.0476 | -1.11 | -0.177 | -0.0181 | 0.0417 (inactive) | -0.398 | 0.286 | -0.166 (inactive)
5 | O=C(NCc1ccccc1)[C@@H]1c2ccccc2C(=O)N(C2Cc3ccccc3C2)[C@H]1c1ccc(CO)cc1 | 0.365 | 0.363 | 0.291 | 0.0344 | -1.3 | 1.52 | -0.508 (inactive) | 0.0926 | 0.458 | 0.791 (inactive)
6 | O=C1O[C@@H](c2ccccc2)[C@@H](c2ccccc2)N2[C@@H](c3ccc(OCCO)cc3)[C@]3(C(=O)Nc4ccc(C#CC5=CCCCC5)cc43)[C@@H](C(=O)N3CCCCCCC3)[C@H]12 | -0.364 | 0.284 | 1.1 | -0.446 | -1.31 | 0.226 | -4.13 (inactive) | -0.831 | -1.14 | -0.207 (inactive)
7 | COc1cc2c(cc1O)C(c1cccs1)N(Cc1cccc(OC(F)(F)F)c1)CC2 (stereo not given) | -2.79 | -0.0814 | -2.37 | -3.14 | -4.49 | -2.21 | -0.019 (inactive) | -0.774 | -1.77 | -1.98 (inactive)
8 | C=CCN1C(=O)[C@]2(Cc3ccccc3)N=C(c3ccc(OCCCO)cc3)O[C@@H]2c2ccccc21 | 0.0386 | 0.146 | -1.62 | -3.02 | -3.91 | 0.822 | 2.21 (inactive) | -1.21 | -2.81 | -2.28 (inactive)
9 | C=CC[C@]12N=C(c3ccc(OCCCO)cc3)O[C@H]1c1ccccc1N(CCS(=O)(=O)c1ccccc1)C2=O | 0.289 | 0.839 | 0.324 | -1.68 | -0.916 | 0.134 | 1.73 (inactive) | -1.01 | -1.25 | -1.02 (inactive)
10 | COCCOC(=O)N1C(=O)[C@@]2(c3ccccc31)[C@H](c1ccc(OCCO)cc1)N1[C@H](c3ccccc3)[C@H](c3ccccc3)OC(=O)[C@H]1[C@@H]2C(=O)N1CCc2cc(OC)c(OC)cc2C1 | 0.114 | 1.09 | 1.37 | 0.175 | -0.0296 | 0.39 | 3.06 (inactive) | -0.749 | -1.53 | -0.247 (inactive)
11 | O=C(NC1CC1)[C@@H]1c2ccccc2C(=O)N(Cc2cc(F)cc(C(F)(F)F)c2)[C@H]1c1ccc(CO)cc1 | 0.35 | -0.392 | -0.134 | -1.65 | 0.88 | 0.86 | -0.587 (inactive) | 0.0276 | -0.232 | 1.36 (inactive)
12 | O=C1O[C@H](c2ccccc2)[C@H](c2ccccc2)N2[C@H]1[C@@H](C(=O)NC[C@H](O)c1ccccc1)[C@]1(C(=O)Nc3ccccc31)[C@H]2c1ccc(O)cc1 | -0.184 | 0.279 | -0.454 | -2.03 | -3.84 | -3.2 | -0.104 (inactive) | -0.933 | -1.03 | -0.377 (inactive)
13 | C#CCNCc1ccccc1 | -0.29 | -0.0255 | 0.331 | 0.612 | -0.523 | -0.221 | -0.815 (inactive) | -0.804 | -0.00594 | 0.0196 (inactive)
14 | CCOC(=O)C[C@H]1[C@H](OC(=O)c2cc3ccccc3oc2=O)[C@@H](NC(=O)CC(C)C)c2cc(OCCCO)ccc2N1C(=O)c1ccccc1 | -0.276 | 1.52 | 0.314 | 0.117 | -0.0793 | 1.14 | 0.9 (inactive) | -0.882 | 0.915 | -1.33 (inactive)
15 | CCOC(=O)C[C@H]1[C@H](OC(=O)c2ccc(C(=O)c3ccccc3)cc2)[C@@H](NC(=O)Cc2ccc(OC)cc2)c2cc(OCCCO)ccc2N1C(=O)c1ccc2ccccc2n1 | 1.33 | -0.121 | 0.493 | -0.854 | -0.614 | 0.658 | 2.22 (inactive) | -0.234 | 0.567 | -0.383 (inactive)
16 | COCC(=C=CC[C@H](O)c1cccc(OCCO)c1)C[C@H](O)c1cc(Cl)cc(Cl)c1O | 0.593 | -0.317 | 0.956 | -0.967 | -0.193 | 0.277 | 0.86 (inactive) | 0.262 | -0.931 | 0.627 (inactive)

Row | SMILES | z-score [1] | z-score [2] | z-score [3] | z-score [4] | z-score [5] | z-score [6] | z-score [7] | z-score [8] | z-score [9] | z-score [10]
17 | Cc1ccc(/C=C/C=O)cc1 | 0.572 | -0.106 | 0.935 | 0.858 | 0.532 | 1.34 | -0.111 (inactive) | -0.758 | 0.427 | -0.64 (inactive)
18 | O=C(O)[C@@]1(CCS(=O)(=O)c2ccccc2)N=C(c2ccc(OCCCO)cc2)O[C@H]1c1ccccc1 | -0.932 | 0.784 | -0.258 | -0.839 | -1.04 | 0.591 | -0.249 (inactive) | -0.178 | -0.51 | 0.761 (inactive)
19 | CC(C)CCC[C@@H](C)[C@H]1CC[C@@]2(C)C3=C(CC[C@]12C)[C@@]1(C)CC[C@H](OC(=O)c2ccc(C(F)(F)F)nc2)C(C)(C)C1CC3 (stereo not given in full) | 0.351 | 0.806 | 0.717 | 0.18 | 0.79 | 0.726 | -0.215 (inactive) | 0.483 | -0.263 | -0.0879 (inactive)
20 | O=C(NCCN1CCOCC1)[C@@H]1c2ccccc2C(=O)N(Cc2cc(C(F)(F)F)cc(C(F)(F)F)c2)[C@H]1c1ccc(CO)cc1 | 1.79 | -0.587 | 1.82 | 0.266 | -0.0119 | 2.85 | 0.252 (inactive) | -0.021 | -0.227 | 0.0288 (inactive)
21 | COCCOC(=O)N1C(=O)[C@@]2(c3cc(C#CC4=CCCCC4)ccc31)[C@H](C(N)=O)[C@H]1C(=O)O[C@H](c3ccccc3)[C@H](c3ccccc3)N1[C@@H]2c1ccc(O)cc1 | 0.282 | 0.326 | 0.581 | -3.07 | -4.54 | -1.89 | 1.1 (inactive) | -1.22 | -0.992 | -1.77 (inactive)
22 | CC(C)(C)OC(=O)CC[C@@]1(C(=O)N2CCCCC2)N=C(c2ccc(OCCCO)cc2)O[C@@H]1c1ccccc1 | -0.637 | 0.452 | 0.644 | -1.99 | -2.22 | 1.59 | 0.0803 (inactive) | -0.636 | 0.0287 | 0.894 (inactive)
23 | COc1ccc([Si](C)(C)[C@@H]2[C@@H](CC(=O)N3Cc4ccccc4C[C@H]3CO)O[C@]3(C(=O)N(Cc4cccc(N5CCC5=O)c4)c4ccccc43)[C@H]2C)cc1 | -0.598 | 0.832 | -0.16 | -2.1 | -2.55 | -0.372 | 1.33 (inactive) | -0.755 | -1.16 | -1.38 (inactive)
24 | COCCOC(=O)N1C(=O)[C@@]2(c3cc(C#CC4(O)CCCCCC4)ccc31)[C@H](C(=O)Nc1nc3ccccc3s1)[C@H]1C(=O)O[C@H](c3ccccc3)[C@H](c3ccccc3)N1[C@@H]2c1ccc(OCCO)cc1 | -0.593 | 1.47 | -0.15 | -1.83 | -2.56 | -3.3 | -0.438 (inactive) | -0.635 | -1.18 | 0.566 (inactive)
25 | COc1ccc([Si](C)(C)[C@@H]2[C@@H](CCn3cc([C@H](O)c4ccccc4)nn3)O[C@]3(C(=O)N(Cc4cccc(N5CCC5=O)c4)c4ccccc43)[C@H]2C)cc1 | 0.208 | 0.745 | -0.924 | -0.6 | -0.984 | -0.262 | 1.15 (inactive) | -0.735 | -0.487 | 0.0773 (inactive)
26 | Cc1c(NC(=O)/C(C#N)=C/c2cccc([N+](=O)[O-])c2)c(=O)n(-c2ccccc2)n1C | 4.01 | 1.31 | 0.461 | 0.943 | 2.4 | 0.69 | -1.08 (inactive) | -0.122 | -0.054 | -0.133 (inactive)
27 | CC(C)(C)OC(=O)CC[C@]1(C(N)=O)N=C(c2ccc(OCCCO)cc2)O[C@H]1c1ccccc1 | -0.73 | 0.13 | -0.61 | -0.415 | 0.37 | -1.26 | -0.709 (inactive) | 0.816 | 0.335 | -0.164 (inactive)
28 | CN1C(=O)C2C=CC(C(O)c3ccc(F)cc3)N(N(c3ccccc3)c3ccccc3)C2C1=O (stereo not given) | -0.631 | -2.01 | 0.153 | 0.0431 | -0.462 | -1.03 | -0.802 (inactive) | 0.399 | -1.03 | -0.867 (inactive)
29 | CCN(CC)c1ccc(N2CC=CC34O[C@@H]5C=CCOC(=O)[C@@H]5[C@H]3C(=O)N(CCCCCCO)[C@@H]4C2=O)cc1 (stereo not given in full) | -0.705 | 0.839 | -0.0976 | 1.4 | 0.922 | 0.554 | 1.21 (inactive) | 0.267 | -0.72 | 1.37 (inactive)
30 | COC(=O)C[C@H]1O[C@@H](CCc2ccccc2)[C@@H](C)[C@@H]1[Si](C)(C)c1ccc(OC)cc1 | 1.47 | 1.27 | -0.755 | -0.843 | -3.97 | 0.453 | -0.0941 (inactive) | -1.12 | -0.0681 | 0.989 (inactive)
31 | COC(=O)[C@@]1(Cc2ccccc2)[C@H]2c3cc(C(=O)N4CCCC4)n(Cc4ccc(O)c(OC)c4)c3C[C@H]2CN1C(=O)c1ccccc1 | 0.114 | 0.0713 | 0.876 | -1.27 | -1.65 | 0.848 | -1.63 (inactive) | 0.332 | -0.601 | -1.5 (inactive)
